# High-throughput results: PubChem BioAssay, National Center for Advancing Translational Sciences (NCATS)
# Rows were chosen to be rich in hits. Some 3.1% of all compounds tested hit in one or more screens of this group.
# RGS4 inh: Inhibitors of Regulator of G Protein Signaling (RGS) 4: qHTS | actives 0.039% (n = 390,000) | Potency, µM (top dose mostly 114 µM), hits mostly inhibitors | Transcreener GDP fluorescence polarization, RGS4-accelerated GTP hydrolysis | AID 504845, 2011; active means well fitted inhibition curve with a large enough effect; inconclusive means small, poorly fitted or top-dose-only effect; inactive means no such curve, though single readings can be large or run the other way; further: nearly all actives have a fitted effect of over 75% in size
# Target sequence (P49798 whole entry, looked up): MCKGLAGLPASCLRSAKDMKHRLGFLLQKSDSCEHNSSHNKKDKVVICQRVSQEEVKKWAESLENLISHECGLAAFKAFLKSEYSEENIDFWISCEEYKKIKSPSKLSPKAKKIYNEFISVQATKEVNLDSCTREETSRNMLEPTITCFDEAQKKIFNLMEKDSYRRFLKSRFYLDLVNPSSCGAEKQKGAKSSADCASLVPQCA
#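 MLSMR compounds (23 nl, pin-transferred) preincubated 10 min at room temperature with a 500nM (2x) first reagent, then RGS4 at 900nM (2x) plus Transcreener GDP mix added; fluorescence polarization (620/688 nm) read before and after 90 min at 30 °C.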
# uPA generation: qHTS for Inhibitors of Cell Surface uPA Generation; cell surface uPA generation assay, qHTS; Potency, µM (titrated, usually from 38.3 µM), most hits filed as inhibitors; actives 0.31% (n = 330,000); AID 540303, 2011; active means well fitted inhibition curve with a large enough effect; inconclusive means small, poorly fitted or top-dose-only effect; inactive means no such curve, though single readings can be large or run the other way; tested in mouse RAW 264.7 cells; further: nearly all actives have a fitted effect of over 55% in size
# DRD3 agonist: qHTS of D3 Dopamine Receptor Agonist: qHTS. D(3) dopamine receptor (Homo sapiens), P35462. D3R DiscoveRx beta-arrestin cells, luminescence, 90 min. max activation, %. actives 0.58% (n = 410,000). AID 652048, 2013; in the data active means max activation above about 30%
# Target sequence (P35462 whole entry, looked up): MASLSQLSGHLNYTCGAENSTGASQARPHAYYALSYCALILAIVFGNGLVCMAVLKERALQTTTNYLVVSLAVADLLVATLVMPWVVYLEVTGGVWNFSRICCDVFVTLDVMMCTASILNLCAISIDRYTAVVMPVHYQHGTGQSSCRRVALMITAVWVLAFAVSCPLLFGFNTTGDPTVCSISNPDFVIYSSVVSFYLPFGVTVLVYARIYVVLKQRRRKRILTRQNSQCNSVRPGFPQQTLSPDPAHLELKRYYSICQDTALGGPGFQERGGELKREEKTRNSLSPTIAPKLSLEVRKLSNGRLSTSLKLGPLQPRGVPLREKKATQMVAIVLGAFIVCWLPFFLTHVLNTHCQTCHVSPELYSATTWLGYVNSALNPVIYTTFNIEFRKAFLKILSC
#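 Agonist-mode cell screen: cells plated at 1500/well and incubated overnight at 37 °C, then exposed to library compounds for 90 min at 37 °C. Detection reagent was added for 30–60 min at room temperature, and luminescence was read.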
# DRD3 antagonist: qHTS of D3 Dopamine Receptor Antagonist: qHTS; D(3) dopamine receptor (Homo sapiens), P35462; D3R cells, DiscoveRx beta-arrestin luminescence, antagonist mode; stronger effect = lower value; max response, negative = inhibition, %; actives 2.5% (n = 360,000); in the data active means max response below about -50%; inconclusive means no clear call, values can overlap the other calls
#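 Cells plated overnight at 1500 cells/well, then exposed to library compounds with dopamine controls for 90 minutes at 37 degrees C. DiscoveRx reagent added for 30–60 minutes at room temperature; luminescence read, quantitative HTS format.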
# Hits are given with their value; . = inactive; ? = inconclusive; / = no result given; [ ] = remark or other dose.
SMILES,RGS4 inh,uPA generation,DRD3 agonist,DRD3 antagonist
COc1cccc(C(C)(O)c2nc(-c3ccoc3)cs2)c1 (configuration not stated),/,/,.,-95
Cc1ccc2nc(NCc3ccccc3Cl)c3nnnn3c2c1,.,/,.,/
CC1=C(C(=O)Nc2ccc(C)cc2C)C(c2ccc(Br)cc2)n2ncc(C(=O)Nc3cccc(C)c3)c2N1 (configuration not stated),.,/,.,/
O=C(NNC(=O)c1sc2cccc(Cl)c2c1Cl)NC1CCCCC1,.,.,.,-74
CCN(CC)c1cc(C)c2cc(NC(=O)/C=C/c3ccc(C)cc3)ccc2n1,.,/,.,/
Cc1nc2c(c(C)c1CCC(=O)Nc1cccc(C(F)(F)F)c1)c(=O)n(C)c(=O)n2C,.,/,.,/
Cc1cc(C)n(-c2nc(SCCN(C)C)c3c4c(sc3n2)CCCC4)n1,.,/,.,-71
CC(=O)NNC(=O)CCC(=O)Nc1ccccc1,.,.,.,-80
COc1ccc(CN(C)C(c2ccccc2)c2nnnn2-c2ccccc2C)c(OC)c1C (configuration not stated),.,.,.,.
CCN1CCN(c2sc(S(=O)(=O)CC)nc2S(=O)(=O)c2ccc(Cl)cc2)CC1,/,/,.,-105
Cc1ccccc1-c1noc(-c2cccnc2N2CCN(c3ccccc3)CC2)n1,.,/,.,/
CN(C)CCOCCOc1ccccc1-c1ccccc1,.,/,.,-69
O=C(NCc1ccc2c(c1)OCO2)c1cc(-c2ccccc2Cl)on1,.,.,.,-58.8
CSc1ccc(C(=O)C2CCCN(C(=O)Cn3cnnn3)C2)cc1 (configuration not stated),.,.,.,.
COc1ccccc1NC(=O)C(=O)NCC(c1ccc2c(c1)OCO2)N1CCOCC1 (configuration not stated),.,/,.,/
COc1ccccc1-c1cc(C(=O)NCc2ccc(Cl)cc2)no1,.,/,.,?
Cc1ccc2oc(=O)n(CCCOc3ccccc3Cl)c2c1,.,/,.,/
Fc1ccc(CN2CCCCCCC2)c(F)c1,.,.,.,-53
NC(=O)CC(NC(=O)Cc1ccc(Cl)cc1)c1ccc(NC2CC3CCC2C3)c([N+](=O)[O-])c1 (configuration not stated),.,?,.,-63
COc1cc(C2C(=O)N(C3CCCCCC3)CC(=O)N2CCC2=CCCCC2)ccc1OC(C)C (configuration not stated),.,/,.,/
Cc1cc(C)cc(C(=O)N(C)[C@H](Cc2ccc(-c3ccccc3)cc2)C(=O)N[C@@H](Cc2c[nH]c3ccccc23)C(=O)O)c1,.,/,/,/
Cc1cccc(OCCCC(=O)NNC(=O)CCN2CCN(c3ccccc3)CC2)c1,.,.,.,.
Oc1c(Br)cc(Br)cc1C=NCc1ccccc1,.,.,.,-57.4
Cc1ccc2c(c1)c(=O)c(S(=O)(=O)c1ccc(C)c(C)c1)cn2CC(=O)Nc1ccccc1,.,/,38,/
Cc1cc(C)c(C)c(OCC(O)CN2CCN(c3ccccn3)CC2)c1 (configuration not stated),.,.,63,.
SMILES,RGS4 inh,uPA generation,DRD3 agonist,DRD3 antagonist
COc1ccccc1OCCCSc1nc(-c2ccc(C(C)(C)C)cc2)nc2cc(=O)[nH]n12,.,/,31,/
Cc1cc(C)c(C2C(C#N)=C(N)Oc3n[nH]c(C)c32)cc1CN1CCOCC1 (configuration not stated),.,/,.,-60
CCN1CCN(C(=O)Cn2c(=O)sc3ccccc32)CC1,.,.,.,-98
COc1ccccc1N1CCN(CCCNc2c(C)c(=O)n(C)c(=O)n2C)CC1,.,.,.,-57
COc1ccc(-c2cc(C(C)=O)c(C)n2CCC(=O)Nc2cc(Cl)ccc2C)cc1,.,/,.,/
O=C(CN1CCOCC1)Nc1ccc(S(=O)(=O)NC2CCCCC2)cc1,.,.,.,.
Cc1cccc(C(=O)N2CCc3cc(CNC(=O)c4cc5ccccc5[nH]4)ccc32)c1,.,/,.,/
O=C(C=Cc1ccc2c(c1)OCO2)C1CC1,/,/,.,.
CC1CCC2C(=O)N(c3ccc(C(=O)Oc4cccc5cccnc45)cc3)C(=O)C2C1 (configuration not stated),.,.,.,-68
CC[C@@H](C)[C@@H](C(=O)N1CCN(C(=O)OC(C)(C)C)CC1)n1cc(CCCCNC(=O)OC(C)(C)C)nn1,.,.,53,.
COc1cccc(CN(C)C(c2ccccc2)c2ccccc2)c1OC,.,.,.,-50.5
CC1(C)Nc2ccc(O)cc2-c2c1ssc2=S,.,.,.,.
COc1ccc(OC)c(NC(=O)CN(C)S(=O)(=O)c2ccc(C(=O)N3CCOCC3)s2)c1,.,/,.,/
C=C1C(=O)[C@]23C[C@H]1CCC2[C@@]1(C)C(C[C@@H]3O)[C@](C)(C(=O)OC)CC[C@@H]1OC(C)=O (some centres not stated),/,/,.,-133
COc1cc(NC(=O)C(CC(C)C)NS(=O)(=O)c2ccc3c(c2)oc(=O)n3C)c(C(=O)O)cc1OC (configuration not stated),.,/,.,/
CC1CCN(CCOCCOc2ccccc2-c2ccccc2)CC1,.,.,.,-82
COc1ccc(-c2cn3c(n2)sc2cc(C(=O)Nc4cccc(SC)c4)ccc23)cc1,.,/,77,/
O/N=C/c1cc(Br)ccc1OCc1ccc(F)cc1,?,.,.,.
CC(O)(c1ccccc1)c1nc(/C=C/c2ccccc2)cs1 (configuration not stated),/,/,.,-62
CCc1ccc(NC(=O)CN2C(=O)C(c3ccc(F)cc3)=NC2(C)C)cc1,.,/,.,/
CCOC(=O)CSc1nc2sc3c(c2c(=O)n1Cc1ccccc1)CCC(C(C)(C)C)C3 (configuration not stated),.,/,.,/
OCCN1CCN(C(=S)c2ccc(Cl)cc2)CC1,?,.,.,.
Cc1cccc(Nc2nc(-c3ccccc3)c3cc(C)ccc3n2)c1,.,/,.,/
CCOc1ccc(N(CC)S(=O)(=O)c2cc(Br)cc3c2N(C(C)=O)C(C)C3)cc1 (configuration not stated),.,/,.,/
Cn1c2ccccc2c(=O)c2cc(C#Cc3ccc(N)cc3)ccc21,.,?,59,.
SMILES,RGS4 inh,uPA generation,DRD3 agonist,DRD3 antagonist
COc1ccc(N=c2oc3c(OC)cccc3cc2C(=O)NCc2ccco2)cc1OC,.,/,33,.
Cc1sc(-n2c(C)cc(/C=C3\SC(=S)NC3=O)c2C)c(C#N)c1C,.,.,.,-70.6
COC(=O)c1ccc(NC(=O)C[n+]2ccccc2C)cc1,.,.,.,-59
Cc1nn2c(=O)cc(COC(=O)COc3ccccc3C)nc2s1,.,/,.,/
CCc1cccc2sc(N3CCN(C(=O)C4CC4)CC3)nc12,.,/,.,/
CCOc1cc(OCC)cc(C(=O)NCCN2CCC(n3c(=O)[nH]c4ccccc43)CC2)c1,/,/,.,-95
CCOC(=O)C1CCCN(C(=O)c2cc3nc(-c4cccc(OC)c4)cc(C(F)(F)F)n3n2)C1 (configuration not stated),.,.,52,.
COc1ccc(-c2cc(=O)c3cc(OC)ccc3o2)cc1,.,1.4µM,.,.
COc1cccc(NC(=S)N(CCCN2CCOCC2)C(C)c2cc3ccccc3o2)c1 (configuration not stated),.,.,.,-55
CCCc1c(-c2cccc(Cl)c2)ncn1CCc1ccccc1OC,/,/,.,.
